Compound activity: PubChem, several laboratories
Only some compounds are listed: those with a hit (about 3.1% of all), similar ones and a draw of the others.
MBD2 DNA inh: MBD2-methylated oligo binding inhibition | AID 686964 | TR-FRET, MBD2 binding to methylated oligonucleotide | 370,000 compounds, 0.31% hits | inhibition, % at 4.4 µM | Q9UBB5; in the data active = inhibition above about 13%
Target sequence (Q9UBB5 whole entry, looked up): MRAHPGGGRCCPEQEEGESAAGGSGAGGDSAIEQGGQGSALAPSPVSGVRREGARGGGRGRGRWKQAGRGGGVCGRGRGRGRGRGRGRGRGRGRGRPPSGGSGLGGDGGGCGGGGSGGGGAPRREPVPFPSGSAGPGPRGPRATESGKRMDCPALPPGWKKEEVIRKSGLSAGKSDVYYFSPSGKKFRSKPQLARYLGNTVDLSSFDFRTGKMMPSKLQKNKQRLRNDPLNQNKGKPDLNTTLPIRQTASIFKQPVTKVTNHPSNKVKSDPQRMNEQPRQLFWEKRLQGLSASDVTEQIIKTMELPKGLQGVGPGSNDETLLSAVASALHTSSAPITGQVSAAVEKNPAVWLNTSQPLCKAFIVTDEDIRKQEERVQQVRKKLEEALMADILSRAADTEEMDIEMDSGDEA
Rin1-Abl PPI inh: human Rin1-Abl interaction inhibition; P00519+Q13671; TR-FRET Rin1/Abl binding, biochemical; inhibition, % at 7.35 µM; 360,000 compounds, 0.4% hits; AID 588664; in the data active = inhibition above about 5%, passing the limit was not always enough
LEDGF integ inh: blocks HIV-1 LEDGF/p75-dependent DNA integration; AID 743269; inhibition, % at 3.7 µM; TR-FRET IN-LEDGF/p75 DNA integration, Eu/Cy5; 370,000 compounds, 0.64% hits;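 active = inhibition above the screen-wide mean plus 3 SD, cut at about 13% in these data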;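 also: signal is the Cy5 over europium emission ratio at 671 and 618 nm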
Neddylation inh: cullin neddylation inhibition | 360,000 compounds, 0.58% hits | calls only at 25 µM | TR-FRET cullin neddylation, biochemical; in the data active = inhibition above about 36%
proKLK7 act: activators of human kallikrein-7 zymogen | purified proKLK7, EDANS-DABCYL substrate fluorescence; 100% is mature enzyme control, 0% vehicle | P49862 | 370,000 compounds, 0.9% hits | activation, % at 7 µM;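 active = activation above the mean of all tested compounds plus 3 SD, computed per campaign excluding outliers beyond control limits, cut at about 13% in these data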
Target sequence (P49862 whole entry, looked up): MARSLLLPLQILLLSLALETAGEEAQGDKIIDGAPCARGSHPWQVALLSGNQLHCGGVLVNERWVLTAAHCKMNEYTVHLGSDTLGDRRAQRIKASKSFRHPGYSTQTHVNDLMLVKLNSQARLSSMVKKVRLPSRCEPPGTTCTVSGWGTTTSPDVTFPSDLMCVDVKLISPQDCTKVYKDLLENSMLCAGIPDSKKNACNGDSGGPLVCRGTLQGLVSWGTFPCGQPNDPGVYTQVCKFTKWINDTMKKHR
UHRF1 binding: blocks human UHRF1 binding to methylated DNA. Q96T88. 370,000 compounds, 0.75% hits. inhibition, % at 4.4 µM. UHRF1 binding to methylated oligo, TR-FRET; in the data active = inhibition above about 21%;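 also: UHRF1 SRA domain binding a hemimethylated CpG hairpin DNA probe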
proKLK7 act conf: proKLK7 activation, confirmation | shares compounds with proKLK7 act | purified proKLK7, EDANS-DABCYL substrate fluorescence; scaled: vehicle 0, mature enzyme 100 | activation, % at 7 µM | 3,200 compounds, 68% hits;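 active = activation, as change over the incubation, above the mean of all tested compounds plus 3 SD, cut at about 13% in these data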
EDANS-DABCYL int: fluorescence interference counter-screen for KLK7 activators; shares compounds with proKLK7 act; EDANS-DABCYL substrate fluorescence interference, no enzyme, 4 h; solvent 0%, active enzyme control 100%; activation, % at 7 µM; 3,200 compounds, 80% hits;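 active = activation above the all-compound mean plus 3 SD, ignoring values outside control-based bounds, cut at about 4.8% in these data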;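 also: value is the 4 h activation minus the activation read at time zero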
K7 EDANS ctr: optically interferes with EDANS-DABCYL fluorescence, kallikrein-7 activator counter-screen | shares compounds with proKLK7 act | EDANS-DABCYL peptide fluorescence interference, no enzyme | EC50, µM | 250 compounds, 20% hits | AID 720493;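 active = compounds that raise the fluorescence signal in this interference counterscreen, with EC50 at or below 10 µM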;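 also: intact quenched peptide substrate alone read at 355 nm excitation and 520 nm emission; signal is fluorescence gain from T0 to T4 after four hours at room temperature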
Large screens that a line does not name were inactive (follow-up assays come after a bar, where shown).

COCCNS(=O)(=O)c1ccc2c(c1)C(=NO)c1cc(S(=O)(=O)NCCOC)ccc1-2	proKLK7 act 14 | proKLK7 act conf inactive | EDANS-DABCYL int inactive
C=CCNC(=O)c1cc2c(=O)n3ccccc3nc2s1	proKLK7 act 52 (not shown: Neddylation inh) | proKLK7 act conf 59 | EDANS-DABCYL int 69
CON1C(=O)CN(C(C)=O)C1c1ccc(Cl)cc1Cl (configuration not stated)	none
COCCNC(=S)N(C)[C@H]1C[C@H]2c3[nH]c4ccccc4c3CCN2C(=O)[C@H]1[C@H](C)O	proKLK7 act 51.2 (no result: Rin1-Abl PPI inh, Neddylation inh) | proKLK7 act conf 33.3 | EDANS-DABCYL int 33.9
Cc1ccc2nc(-c3ccc(NC(=O)CSc4nnc(-c5ccccc5)n4Cc4ccco4)cc3)sc2c1	proKLK7 act 128 (no result: Rin1-Abl PPI inh, Neddylation inh) | proKLK7 act conf 297 | EDANS-DABCYL int 333
CC(=O)Nc1ccc(Sc2ccccc2C(=O)Nc2ccc(F)cc2)cn1	none
COc1cc(/C=C2\Oc3cc(O)ccc3C2=O)ccc1O	proKLK7 act 55 | proKLK7 act conf 36 | EDANS-DABCYL int 36
FC(F)(F)c1n[nH]c(=S)n1/N=C/c1ccco1	none
CCN(CC)C(=O)CC[C@H]1CC[C@]2(CCCN(S(=O)(=O)C3CCCCC3)C2)O1	none (no result: Rin1-Abl PPI inh, Neddylation inh)
COc1cccc(NC(=O)CSc2nc3c(sc4ccccc43)c(=O)n2CCN(C)C)c1	proKLK7 act 14.4 | proKLK7 act conf inactive | EDANS-DABCYL int inactive
O=C(Cc1ccccc1)NCC(=O)N1CCN(c2ccccc2)CC1	none
COc1ccc(N2CCN(C(=O)c3ccc(Cn4c(=S)[nH]c5ccc(N6CCOCC6)cc5c4=O)cc3)CC2)cc1	none
COC(=O)c1cc(COc2ccc3oc(C)c(C(=O)OC)c3c2)c(C)o1	none
Nc1nccnc1C(=O)OCc1nc2sc3c(c2c(=O)[nH]1)CCCC3	proKLK7 act 49 | proKLK7 act conf 89 | EDANS-DABCYL int 75 | K7 EDANS ctr 6.5
CNc1cc(-c2cccc(OC)c2F)nc2ccnn12	proKLK7 act 38 (not shown: Neddylation inh) | proKLK7 act conf 28 | EDANS-DABCYL int 27
CN1C(=O)SC(Nc2cccc3ccccc23)C1=O (configuration not stated)	proKLK7 act 74 | proKLK7 act conf 88 | EDANS-DABCYL int 85
Oc1ccccc1C=Nc1ccccc1-c1nc2ccccc2[nH]1	proKLK7 act 77 (not shown: Neddylation inh) | proKLK7 act conf inactive | EDANS-DABCYL int inactive
CCOC(=O)c1ccc(C(=O)OCC)c(NC(=S)Nc2ccc([N+](=O)[O-])cc2OC)c1	proKLK7 act 13 (not shown: Neddylation inh) | proKLK7 act conf inactive | EDANS-DABCYL int 6.9
O=C1Nc2ccc(S(=O)(=O)NCC3CCCO3)c3cccc1c23 (configuration not stated)	proKLK7 act 48 (not shown: Neddylation inh) | proKLK7 act conf 66 | EDANS-DABCYL int 74
COc1ccc(-c2sc3ccccc3c2/C=C/c2ccncc2)cc1	none
O=C(O)c1cc(-c2ccc(-c3ccc(F)cc3)o2)nc2ccccc12	proKLK7 act 33 | proKLK7 act conf 65 | EDANS-DABCYL int 76
COCC(=O)N(C)[C@H]1C[C@H]2c3[nH]c4ccccc4c3CCN2C(=O)[C@H]1[C@H](C)O	proKLK7 act 26.9 (not shown: Neddylation inh) | proKLK7 act conf 39.6 | EDANS-DABCYL int 41.8
Cc1cc2nc(-c3ccc(C#N)cc3)c(Cc3ccsc3)n2c(C)c1Br	none (no result: Rin1-Abl PPI inh)
CSc1ccc(/C=C/C(=O)OCC(=O)NC2CCS(=O)(=O)C2)cc1 (configuration not stated)	proKLK7 act 23 (not shown: Neddylation inh) | proKLK7 act conf 20 | EDANS-DABCYL int 16 | K7 EDANS ctr inactive
O=c1[nH]c2cc3c(cc2cc1C(c1nnnn1CC1CCCO1)N1CCCC1)OCO3 (configuration not stated)	proKLK7 act 15 | proKLK7 act conf inactive | EDANS-DABCYL int 9.4
Cc1ccc(-c2cc(C(=O)OCC(=O)N(C)C3CCS(=O)(=O)C3)c3ccccc3n2)c(C)c1 (configuration not stated)	none
CCOC(=O)c1oc2cc(O)ccc2c(=O)c1-c1ccccc1OC	none
CC(=O)Oc1ccc2c(C)c(CC(=O)N3CCN(C(=O)C4COc5ccccc5O4)CC3)c(=O)oc2c1C (configuration not stated)	proKLK7 act 155 (not shown: Neddylation inh) | proKLK7 act conf 344 | EDANS-DABCYL int 368
CCCNC(=O)C1(C)CCCN(Cc2ccccc2-c2ccccc2)C1 (configuration not stated)	none (no result: MBD2 DNA inh, LEDGF integ inh, proKLK7 act, UHRF1 binding)
COc1cc(C2C(=O)c3ccccc3C2=O)ccc1O	none (not shown: Neddylation inh)
N#Cc1ccsc1NC(=O)COc1ccc(-c2nnco2)cc1	none
N#Cc1ccc(OC[C@@H](O)CN2CCC(C(O)(c3ccccc3)c3ccccc3)CC2)cc1	none (no result: Rin1-Abl PPI inh, Neddylation inh)
CC(NCc1ccco1)C(=O)N1CCCN(C)CC1 (configuration not stated)	none (no result: Rin1-Abl PPI inh, Neddylation inh)
O=C(CSc1ccccc1)N/N=C/c1ccccc1O	none
COc1cccc2c(=O)c3ccccc3oc12	proKLK7 act 13 (not shown: Neddylation inh) | proKLK7 act conf 15 | EDANS-DABCYL int 21
Cn1c(C(=O)NCC2CCCO2)cc2c(=O)n3ccccc3nc21 (configuration not stated)	proKLK7 act 59 | proKLK7 act conf 68 | EDANS-DABCYL int 73
CN(C)c1oc(/C=C/c2ccccc2)nc1C#N	proKLK7 act 58 | proKLK7 act conf 69 | EDANS-DABCYL int 62
COc1ccc(-c2coc3c(C(=O)NCc4ccc(OC)c(OC)c4)cccc23)c(C)c1	none
CCc1cc2c(CN3CCN(C)CC3)cc(=O)oc2cc1O	proKLK7 act 78 (not shown: Neddylation inh) | proKLK7 act conf 68 | EDANS-DABCYL int 75
COc1ccc(/C=C/c2nc(C#N)c(NCCN(C)C)o2)cc1OC	none (not shown: Neddylation inh)
CCOC(=O)C1CCN(C(c2cc3c(C)ccc(C)c3[nH]c2=O)c2nnnn2C2CCCCC2)CC1 (configuration not stated)	proKLK7 act 27 | proKLK7 act conf inactive | EDANS-DABCYL int inactive
COc1ccc(OC)c2c(N3CCN(C)CC3)cc(C(F)(F)F)nc12	proKLK7 act 13 (not shown: Neddylation inh) | proKLK7 act conf inactive | EDANS-DABCYL int 15
CC(=O)N1CCN(C(=O)C2CCCN(C(=O)c3ccc4c(c3)NC(=O)CS4)C2)CC1 (configuration not stated)	none (no result: Rin1-Abl PPI inh, Neddylation inh)
C#CCOCCOCCOCCNc1nc(N2CCOCC2)nc(N2CCN(C(=O)[C@H](CCC(=O)O)n3cc(C(N)CO)nn3)CC2)n1 (some centres not stated)	none (no result: Rin1-Abl PPI inh, Neddylation inh, proKLK7 act)
CC(C)(C)OC(=O)/C=C/[C@@H](CC1CCCC1)Sc1ccc(C(C)(C)C)cc1	none (no result: Rin1-Abl PPI inh, Neddylation inh)
OCCNc1c2ccccc2nc2c(F)c(F)c(F)c(F)c12	proKLK7 act 18 (not shown: Neddylation inh) | proKLK7 act conf 19 | EDANS-DABCYL int 8.6 | K7 EDANS ctr inactive
CCc1ccc2oc(C(=O)NCCc3ccc(S(N)(=O)=O)cc3)cc(=O)c2c1	none
CC[C@]12c3[nH]c4cc(-c5ccco5)ccc4c3CCN1C(=O)[C@@H](CC(=O)NCCCOC)C[C@@H]2C(=O)N1CCN(C(=O)C2CC2)CC1	proKLK7 act 89 (not shown: Neddylation inh) | proKLK7 act conf 81 | EDANS-DABCYL int 94
Cc1coc2c(C)c3oc(=O)c4c(c3cc12)CCCC4	none
Cc1nc(SCC(=O)N2CCCC2=O)nc(C)c1C	none
CC(C(=O)Nc1ccc(C(=O)O)c(O)c1)N1C(=O)/C(=C\c2ccco2)SC1=S (configuration not stated)	none (no result: MBD2 DNA inh, LEDGF integ inh, proKLK7 act, UHRF1 binding)
COCCNC(=O)c1cc2c(=O)n3cccc(C)c3nc2n(Cc2ccncc2)c1=N	proKLK7 act 140.7 (not shown: Neddylation inh) | proKLK7 act conf 43.7 | EDANS-DABCYL int 54.2
